# Data taken from article PMC5540273 (PLoS ONE, 2017).
# Like-named read-outs stand apart in the source and are kept apart here.
# How the values were obtained:
# Conditions in all cases: n = 1
# [1] = system: PRKCQ
# [2] = system: PRKD1
# [3] = system: PRKD2
# [4] = system: PRKD3
# [5] = system: PRKG1
# [6] = system: PRKG2
# [7] = system: T1, PRKR
# T1 construct: gene EIF2AK2
# [8] = system: PRKX
# [9] = system: PRP4
# [10] = system: T2, PYK2
# T2 construct: gene PTK2B
# [11] = system: QSK
# [12] = system: RAF1
# [13] = system: RET
# [14] = system: RIOK1
# [15] = system: RIOK2
# [16] = system: RIOK3
# [17] = system: RIPK1
# [18] = system: RIPK2
# [19] = system: RIPK4
# [20] = system: RIPK5
# [21] = concentration: 1 μM, replicates: in singlicate
# 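Note: KINOMEscan kinase panel screen.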
smiles,measurement,setting,value
Cl.c1ccc(-c2n[nH]cc2-c2ccnc(-c3ccc(CN4CCOCC4)cc3)c2)nc1 [GW776245],%Inh,[1]; [21],0%
same,%Inh,[2]; [21],62%
same,%Inh,[3]; [21],44%
same,%Inh,[4]; [21],28%
same,%Inh,[5]; [21],0%
same,%Inh,[6]; [21],16%
same,%Inh,[7]; [21],0%
same,%Inh,[8]; [21],0%
same,%Inh,[9]; [21],0%
same,%Inh,[10]; [21],14%
same,%Inh,[11]; [21],0%
same,%Inh,[12]; [21],37%
same,%Inh,[13]; [21],0%
same,%Inh,[14]; [21],19%
same,%Inh,[15]; [21],0%
same,%Inh,[16]; [21],20%
same,%Inh,[17]; [21],11%
same,%Inh,[18]; [21],36%
same,%Inh,[19]; [21],0%
same,%Inh,[20]; [21],0%
CCCc1ccc(S(=O)(=O)NC2CCN(c3ccnc(Nc4ccc(F)cc4)n3)C2)cc1 (stereo not shown) [GSK1379715],%Inh,[1]; [21],27%
same,%Inh,[2]; [21],1%
same,%Inh,[3]; [21],0%
same,%Inh,[4]; [21],0%
same,%Inh,[5]; [21],0%
same,%Inh,[6]; [21],0%
same,%Inh,[7]; [21],0%
same,%Inh,[8]; [21],1%
same,%Inh,[9]; [21],20%
same,%Inh,[10]; [21],0%
same,%Inh,[11]; [21],0%
same,%Inh,[12]; [21],15%
same,%Inh,[13]; [21],16%
same,%Inh,[14]; [21],3%
same,%Inh,[15]; [21],0%
same,%Inh,[16]; [21],0%
same,%Inh,[17]; [21],0%
same,%Inh,[18]; [21],0%
same,%Inh,[19]; [21],10%
same,%Inh,[20]; [21],0%
Cc1cc(N2Cc3ccccc3C2)nc(Nc2ccc(S(=O)(=O)N3CCOCC3)cc2)n1.Cl [GSK1669917],%Inh,[1]; [21],0%
same,%Inh,[2]; [21],0%
same,%Inh,[3]; [21],0%
same,%Inh,[4]; [21],0%
same,%Inh,[5]; [21],0%
same,%Inh,[6]; [21],0%
same,%Inh,[7]; [21],0%
same,%Inh,[8]; [21],0%
same,%Inh,[9]; [21],16%
same,%Inh,[10]; [21],0%
same,%Inh,[11]; [21],2%
same,%Inh,[12]; [21],0%
same,%Inh,[13]; [21],0%
same,%Inh,[14]; [21],24%
same,%Inh,[15]; [21],0%
same,%Inh,[16]; [21],25%
same,%Inh,[17]; [21],0%
same,%Inh,[18]; [21],0%
same,%Inh,[19]; [21],98.9%
same,%Inh,[20]; [21],6%
CS(=O)(=O)c1ccc(-c2c(-c3ncn[nH]3)sc(N3CCOCC3)c2C#N)cc1,%Inh,[1]; [21],0%
same,%Inh,[2]; [21],19%
same,%Inh,[3]; [21],11%
same,%Inh,[4]; [21],14%
same,%Inh,[5]; [21],12%
same,%Inh,[6]; [21],6%
same,%Inh,[7]; [21],0%
same,%Inh,[8]; [21],32%
same,%Inh,[9]; [21],0%
same,%Inh,[10]; [21],0%
same,%Inh,[11]; [21],0%
same,%Inh,[12]; [21],0%
same,%Inh,[13]; [21],5%
same,%Inh,[14]; [21],0%
same,%Inh,[15]; [21],0%
same,%Inh,[16]; [21],0%
same,%Inh,[17]; [21],6%
same,%Inh,[18]; [21],0%
same,%Inh,[19]; [21],0%
same,%Inh,[20]; [21],18%
O=c1cc(N2CCOCC2)nc2n(Cc3cccc(Cl)c3Cl)ccn12 [GSK2286295],%Inh,[1]; [21],14%
same,%Inh,[2]; [21],0%
same,%Inh,[3]; [21],20%
same,%Inh,[4]; [21],0%
same,%Inh,[5]; [21],0%
same,%Inh,[6]; [21],0%
same,%Inh,[7]; [21],0%
same,%Inh,[8]; [21],0%
same,%Inh,[9]; [21],0%
same,%Inh,[10]; [21],0%
same,%Inh,[11]; [21],1%
same,%Inh,[12]; [21],7%
same,%Inh,[13]; [21],1%
same,%Inh,[14]; [21],42%
same,%Inh,[15]; [21],56%
same,%Inh,[16]; [21],19%
same,%Inh,[17]; [21],0%
same,%Inh,[18]; [21],6%
same,%Inh,[19]; [21],6%
same,%Inh,[20]; [21],0%
COC(=O)c1c(-c2ccccc2)c2cc(C(=O)O)ccc2c(=O)n1Cc1ccccc1,%Inh,[1]; [21],22%
same,%Inh,[2]; [21],14%
same,%Inh,[3]; [21],0%
same,%Inh,[4]; [21],3%
same,%Inh,[5]; [21],8%
same,%Inh,[6]; [21],0%
same,%Inh,[7]; [21],3%
same,%Inh,[8]; [21],0%
same,%Inh,[9]; [21],9%
same,%Inh,[10]; [21],0%
same,%Inh,[11]; [21],0%
same,%Inh,[12]; [21],81%
same,%Inh,[13]; [21],21%
same,%Inh,[14]; [21],0%
same,%Inh,[15]; [21],26%
same,%Inh,[16]; [21],11%
same,%Inh,[17]; [21],0%
same,%Inh,[18]; [21],0%
same,%Inh,[19]; [21],0%
same,%Inh,[20]; [21],0%
COc1ccc(Nc2nccc(-c3cccc(NC(=O)c4cc5cc(F)ccc5[nH]4)c3)n2)cc1 [GSK1229782],%Inh,[1]; [21],12%
same,%Inh,[2]; [21],10%
same,%Inh,[3]; [21],11%
same,%Inh,[4]; [21],24%
same,%Inh,[5]; [21],10%
same,%Inh,[6]; [21],0%
same,%Inh,[7]; [21],10%
same,%Inh,[8]; [21],46%
same,%Inh,[9]; [21],66%
same,%Inh,[10]; [21],21%
same,%Inh,[11]; [21],3%
same,%Inh,[12]; [21],13%
same,%Inh,[13]; [21],14%
same,%Inh,[14]; [21],72%
same,%Inh,[15]; [21],3%
same,%Inh,[16]; [21],50%
same,%Inh,[17]; [21],22%
same,%Inh,[18]; [21],17%
same,%Inh,[19]; [21],0%
same,%Inh,[20]; [21],25%
Cc1ccc(NC(=O)Nc2cc(C(C)(C)C)nn2-c2ccccc2)cc1 [GSK1014915],%Inh,[1]; [21],0%
same,%Inh,[2]; [21],7%
same,%Inh,[3]; [21],0%
same,%Inh,[4]; [21],18%
same,%Inh,[5]; [21],11%
same,%Inh,[6]; [21],0%
same,%Inh,[7]; [21],0%
same,%Inh,[8]; [21],57%
same,%Inh,[9]; [21],1%
same,%Inh,[10]; [21],4%
same,%Inh,[11]; [21],13%
same,%Inh,[12]; [21],89%
same,%Inh,[13]; [21],46%
same,%Inh,[14]; [21],18%
same,%Inh,[15]; [21],0%
same,%Inh,[16]; [21],0%
same,%Inh,[17]; [21],9%
same,%Inh,[18]; [21],6%
same,%Inh,[19]; [21],12%
same,%Inh,[20]; [21],0%
Cc1ccc(NC(=O)Nc2cccc(C(F)(F)F)c2)cc1 [GSK955403],%Inh,[1]; 1 µM,24%
same,%Inh,[2]; 1 µM,18%
same,%Inh,[3]; 1 µM,0%
same,%Inh,[4]; 1 µM,1%
same,%Inh,[5]; 1 µM,19%
same,%Inh,[6]; 1 µM,0%
same,%Inh,[7]; 1 µM,13%
same,%Inh,[8]; 1 µM,1%
same,%Inh,[9]; 1 µM,10%
same,%Inh,[10]; 1 µM,0%
same,%Inh,[11]; 1 µM,0%
same,%Inh,[12]; 1 µM,8%
same,%Inh,[13]; 1 µM,0%
same,%Inh,[14]; 1 µM,17%
same,%Inh,[15]; 1 µM,0%
same,%Inh,[16]; 1 µM,0%
same,%Inh,[17]; 1 µM,7%
same,%Inh,[18]; 1 µM,8%
same,%Inh,[19]; 1 µM,0%
same,%Inh,[20]; 1 µM,0%
COc1cc2ncn(-c3cc(OCC4CCCO4)c(C(N)=O)s3)c2cc1OC (stereo not shown) [GSK204607],%Inh,[1]; [21],0%
same,%Inh,[2]; [21],0%
same,%Inh,[3]; [21],0%
same,%Inh,[4]; [21],0%
same,%Inh,[5]; [21],0%
same,%Inh,[6]; [21],0%
same,%Inh,[7]; [21],13%
same,%Inh,[8]; [21],10%
same,%Inh,[9]; [21],4%
same,%Inh,[10]; [21],0%
same,%Inh,[11]; [21],0%
same,%Inh,[12]; [21],0%
same,%Inh,[13]; [21],0%
same,%Inh,[14]; [21],77%
same,%Inh,[15]; [21],0%
same,%Inh,[16]; [21],94.5%
same,%Inh,[17]; [21],5%
same,%Inh,[18]; [21],7%
same,%Inh,[19]; [21],0%
same,%Inh,[20]; [21],0%
CC(C)(C)c1ccc(C(=O)Nc2cn3cc(-c4cccnc4)ccc3n2)cc1,%Inh,[1]; [21],22%
same,%Inh,[2]; [21],21%
same,%Inh,[3]; [21],14%
same,%Inh,[4]; [21],5%
same,%Inh,[5]; [21],7%
same,%Inh,[6]; [21],26%
same,%Inh,[7]; [21],0%
same,%Inh,[8]; [21],10%
same,%Inh,[9]; [21],22%
same,%Inh,[10]; [21],7%
same,%Inh,[11]; [21],0%
same,%Inh,[12]; [21],0%
same,%Inh,[13]; [21],14%
same,%Inh,[14]; [21],34%
same,%Inh,[15]; [21],33%
same,%Inh,[16]; [21],9%
same,%Inh,[17]; [21],27%
same,%Inh,[18]; [21],26%
same,%Inh,[19]; [21],0%
same,%Inh,[20]; [21],17%
